# Measured values: PubChem BioAssay
# Where “and” joins values, the source holds several entries; their conditions need not be identical. Equal values may be shown once. For some of these results: Potency and affinity values are given separately. Calls of active or inactive are those of the source.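 Rule for the calls: active = z-score of at least 1.8 in each of two replicates, scored against plate mean and spread of sample wells; inactive = the rest.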
# Columns and labels:
# [1] = viability rescue of complex I mutant cybrids, primary screen, cell-based, galactose medium, ATP luminescence (AID 1645843); conditions: complex I mutant cybrid cells, 72 h, stronger effect = higher value;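 note: positive z means more ATP and so rescue of galactose-driven cybrid death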
# [2] = polyglutamine-triggered caspase-3 activation inhibitors, cell-based (AID 1583); conditions: polyglutamine-induced caspase-3 activation, cell assay; stronger effect = higher value;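 tested at 10 µM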
# [3] = suppressors of polyQ aggregation in yeast, 75Q-TubU reporter (AID 1593); conditions: Yeast 75Q polyglutamine aggregation reporter
# [4] = rescue of polyQ-huntingtin neuronal dysfunction in worms, whole organism, C. elegans mechanosensory neurons, N-terminal huntingtin (AID 1599); conditions: touch response, stronger effect = higher value
# [5] = inhibitors of mitochondrial cytochrome c release, biochemical, purified mitochondria (AID 1603); conditions: stronger effect = lower value;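 note: mouse liver mitochondria challenged with calcium chloride; signal normalized to the plate average as 100%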
# [6] = inhibitors of polyQ protein aggregation (AID 1604); conditions: polyglutamine-induced protein aggregation inhibition assay; stronger effect = higher value; tested at 2.5 µM
# [7] = enhancers of glutamate uptake in motor neurons, MN-1 cell line (AID 1612); conditions: MN-1 motor neuron cells, stronger effect = higher value;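 note: tested at 1 µM final; 0% = mean of DMSO vehicle wells on each plate; positive means more glutamate uptake than control and negative means less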
# [8] = suppressors of polyglutamine aggregation in yeast, 75Q-TubH (AID 1616); conditions: S. cerevisiae 75Q-TubH polyglutamine aggregation suppression; stronger effect = higher value
# [9] = reducers of polyQ inclusions in PC12 cells, cell-based, NGF-treated PC12, GFPQ80 (AID 1614); conditions: PC12 NGF-treated GFP-polyQ80 inclusion reduction;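 note: lower means fewer inclusions and 0 means no inclusions at all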
compound,measurement,setting,value
CC(C)C1=NOC(c2nc(C(C)c3ccccc3)no2)C1 (stereo not given),z-score,[1],-0.83 (inactive)
CCCN1CCC(N2CCC(n3cc(-c4ccccc4)nn3)CC2)CC1,z-score,[1],0.325 (inactive)
CCCC(CCC)C(=O)N1CCC(n2cc(C3CC3)nn2)CC1,z-score,[1],-0.125 (inactive)
CC(CCCC(C)(C)O)CCNC(C1CC1)C1CC1 (stereo not given),z-score,[1],-0.515 (inactive)
CCC(C)(C)NCc1c(C)cc(C)c(CO)c1C,z-score,[1],-0.525 (inactive)
Cc1ccc(OCc2nnc(NC(=O)NCCc3cnc[nH]3)s2)cc1,z-score,[1],-0.48 (inactive)
Cc1ccc2c(C(=O)N3CCN(C)C(=O)C3C)cc(-c3cnn(C(C)C)c3)nc2c1 (stereo not given),z-score,[1],-0.56 (inactive)
COc1cccc(OC)c1-c1noc(CCN2C(=O)COc3ccccc32)n1,z-score,[1],1.39 (inactive)
CC(C)N(C)C(=O)c1cc(-c2cnc(C(C)(C)C)nc2)nc2cc(F)ccc12,z-score,[1],-0.525 (inactive)
COc1ccc2c(C(=O)N(C)CCc3ccccn3)cc(-c3cnn(C)c3)nc2c1,z-score,[1],-0.54 (inactive)
CC(=O)CCC1C2=NC(=C\C3=NC(=C(/C)C4=NC(C)(C5[N-]/C(=C\2C)C(C)(CCC(=O)NCC(C)OP(=O)(O)O[C@@H]2[C@@H](CO)OC(n6cnc7cc(C)c(C)cc76)[C@@H]2O)C5CC(N)=O)C(C)(CC(N)=O)C4CCC(N)=O)/C(C)(CC(N)=O)C3CCC(N)=O)/C1(C)C.[CH2-][C@H]1OC(n2cnc3c(N)ncnc32)[C@H](O)[C@@H]1O.[Co+2] (stereo not given in full),inhibition,[2],55.6%
same,score,[3],1.56
same,rescue above control,[4],0.82
same,cytochrome c release ratio,[5],0.56
same,inhibition of aggregation,[6],44.4%
same,glutamate uptake change,[7],14.2%
same,aggregation suppression score,[8],1.42
Cc1cc(CC(=O)Nc2cc(C)nn2C2CCCCC2)on1,z-score,[1],0.225 (inactive)
CC(C)CCC(=O)N(C)CCCC1CCCC1,z-score,[1],-0.145 (inactive)
Cc1ccc(-c2ncccc2OC2(C(=O)O)CCCC2)cc1C,z-score,[1],-0.735 (inactive)
CC(=O)N1CCN(C(=O)c2c(-c3ccccc3)nn(-c3ccccc3)c2C)CC1,z-score,[1],-0.38 (inactive)
CCn1cc(-c2cc(C(=O)N3CCN(C)C(=O)C3C)c3ccc(C)cc3n2)cn1 (stereo not given),z-score,[1],-0.19 (inactive)
Fc1ccc(-n2cc(-c3ccnc(NCc4cnc5ccccn45)n3)cn2)cc1,z-score,[1],-0.035 (inactive)
CC[C@H](C)[C@H](N)C(=O)N1CCC(Cn2cc(C3CCCCC3)nn2)CC1,z-score,[1],-0.81 (inactive)
O=C(Nc1ccc2nccnc2c1)c1csc(Cc2ccccc2)n1,z-score,[1],-1.07 (inactive)
COc1ccccc1N1CCN(C(=O)CCC(C)C)CC1(C)C,z-score,[1],2.31 (active)
CCC(=O)OC1CCC2C3CCc4cc(O)ccc4C3CCC12C (stereo not given),inhibition,[2],6.67%
same,score,[3],0.64
same,rescue above control,[4],-1.7
same,cytochrome c release ratio,[5],1.72
same,inhibition of aggregation,[6],85.9%
same,glutamate uptake change,[7],-23.3%
same,aggregation suppression score,[8],0.421
O=C(Nc1nc(-c2ccccc2)ns1)N1CCN(C2CCCCC2)C(=O)C1,z-score,[1],-0.54 (inactive)
CCN(C)Cc1ccc(-c2nc(C(F)(F)F)c(C)c(=O)[nH]2)cc1,z-score,[1],0.97 (inactive)
Cc1nsc(NC(=O)NCc2ccccc2OC(F)(F)F)n1,z-score,[1],0.2 (inactive)
COc1cc(OC2(C(=O)O)CCSCC2)ccc1CN1CCCNCC1,z-score,[1],-0.23 (inactive)
Cn1nc(NC(=O)Cn2ccc(-c3ccsc3)n2)c2ccccc21,z-score,[1],0.985 (inactive)
Cc1cc2c(=O)n(Cc3nc4ccccc4[nH]3)cnc2s1,z-score,[1],-0.615 (inactive)
CCCc1cn(C2CCN(C(=O)CC3CC(C)(C)NC(C)(C)C3)CC2)nn1,z-score,[1],-0.53 (inactive)
CCCCn1cc(-c2cc(C(=O)N3CCCC3C)c3cccc(C)c3n2)cn1 (stereo not given),z-score,[1],1.28 (inactive)
CC(Cc1cccnc1)n1cnc2sc3c(c2c1=O)CCCCC3 (stereo not given),z-score,[1],0.91 (inactive)
COc1cccc(C(=O)N2CCC(n3cc(-c4ccccn4)nn3)CC2)c1,z-score,[1],0.785 (inactive)
CCCCc1cn(C2CCN(C(=O)[C@@H]3CCCO3)CC2)nn1,z-score,[1],-0.55 (inactive)
Fc1ccc(C(c2ccccc2)(c2ccccc2F)n2ccnc2)cc1 (stereo not given),inhibition,[2],-9.56% and 14%
same,score,[3],1.45 and 0.36
same,rescue above control,[4],12 and 6.65
same,cytochrome c release ratio,[5],3.37 and 1.21
same,glutamate uptake change,[7],5.37% and 7.94%
same,inclusion score,[9],2
same,aggregation suppression score,[8],1.35 and 0.117
Cc1c(C(F)(F)F)nc(-c2ccc(CN3CCN(C)C(=O)C3)cc2)[nH]c1=O,z-score,[1],-0.5 (inactive)
COc1cccc2ccc(-c3ccccc3)nc12,z-score,[1],-0.375 (inactive)
CC(C)[C@@H](C)/C=C/[C@@H](C)C1CC[C@H]2/C(=C/C=C3\C[C@@H](O)CC[C@@H]3C)CCC[C@]12C (stereo not given in full),inhibition,[2],63.6%
same,score,[3],0.42
same,rescue above control,[4],5.3
same,cytochrome c release ratio,[5],0.91
same,inhibition of aggregation,[6],83.3%
same,glutamate uptake change,[7],-13.9%
same,aggregation suppression score,[8],0.578
Cc1ccccc1C1CCCN(C(=O)CCC(C)C)C1 (stereo not given),z-score,[1],-0.255 (inactive)
COc1ccc2c(c1)CC(c1nc(Cc3cccs3)no1)CO2 (stereo not given),z-score,[1],-0.1 (inactive)
CCn1cc(CN(C(=O)c2cnc3ccccn3c2=O)C(C)C)cn1,z-score,[1],0.18 (inactive)
OC1(c2ccccc2)CCN(Cc2ccccc2Cl)C1 (stereo not given),z-score,[1],-1.11 (inactive)
O=c1c2ccc(C(F)(F)F)cc2ncn1CCC1CCCCN1C1CCCC1 (stereo not given),z-score,[1],-0.69 (inactive)
OCCCCCNc1nccc(-c2cnn(-c3ccccc3F)c2)n1,z-score,[1],-0.905 (inactive)
COc1ccc(C(=O)N2CCN(C(=O)c3cc(C)c(C)cc3C)CC2)cc1,z-score,[1],0.125 (inactive)
Cc1cccc2ncn(C3CC(C)(C)NC(C)(C)C3)c(=O)c12,z-score,[1],-0.515 (inactive)
CCCC[C@@H]1C[C@@H]1C(=O)N1CCC(n2cc(CC(C)C)nn2)CC1,z-score,[1],-0.07 (inactive)
c1ccc(-n2cc(-c3ccnc(NCc4cnc5ccccn45)n3)cn2)cc1,z-score,[1],-1.09 (inactive)
